BLM inh – Bloom syndrome helicase (human) inhibition. recombinant BLM DNA unwinding, fluorescence dequenching. Potency, µM (series often up to 56.1 µM), for inactives: at the top dose activity change, negative = inhibition, hits mostly inhibitors. hit rate 0.2% among 350,000;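 further: plate controls were vehicle for no effect and no enzyme for full effect; nearly all actives have a fitted effect of over 35% in size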
FEN1 inhibitor – blocks human flap endonuclease 1; Recombinant FEN1 flap cleavage, fluorescence, 15 min; Potency, µM (titrated, usually from 114 µM), inactives show top-dose activity change, negative = inhibition, actives largely listed as inhibitors; hit rate 0.35% among 390,000; AID 588795; further: nearly all actives have a fitted effect of over 65% in size
Target sequence (P39748 whole entry, looked up): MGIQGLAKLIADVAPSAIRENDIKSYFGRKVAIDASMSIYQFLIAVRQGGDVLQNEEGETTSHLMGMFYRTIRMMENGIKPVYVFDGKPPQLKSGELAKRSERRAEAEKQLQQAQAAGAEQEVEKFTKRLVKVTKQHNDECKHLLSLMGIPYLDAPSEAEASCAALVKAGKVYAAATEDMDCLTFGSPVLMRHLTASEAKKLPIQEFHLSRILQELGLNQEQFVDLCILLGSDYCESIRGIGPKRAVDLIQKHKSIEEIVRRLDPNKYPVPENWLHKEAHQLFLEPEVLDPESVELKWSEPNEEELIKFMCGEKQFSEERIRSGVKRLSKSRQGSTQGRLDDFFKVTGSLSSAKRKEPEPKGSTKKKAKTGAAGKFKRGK
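Quantitative HTS format: each compound was titrated, incubated with 10 nM nuclease for 15 min at room temperature, then challenged with flap substrate at 50 nM final. Signal change over 15 min gave concentration–effect curves.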
RECQ1 inh-1 – RECQ1 (human) helicase inhibition | P46063 | hit rate 0.54% among 240,000 | Potency, µM (series often up to 57.3 µM), for the others: top-dose activity, negative = inhibition, usual class: inhibitors | AID 2549 | RECQ1 DNA unwinding, red fluorescence kinetic read;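 further: plate controls were vehicle for no effect and no enzyme for full effect; nearly all actives have a fitted effect of over 30% in size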
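RECQ1T1 50 nM; forked duplex (20 bp + 30-nt ss tails) 200 nM, ATP 2 mM final; pH 8.0, 2 mM MgCl2, 2.5 ug/ml poly(dI-dC); 15 min compound preincubation; discontinuous kinetic read over 2 h at RT.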
TDP1 inh – TDP1 (human) enzyme inhibition | hit rate 0.28% among 350,000 | recombinant TDP1, AlphaScreen DNA substrate cleavage | Q9NUW8 | Potency, µM (highest dose often 130 µM), for inactives: at the highest dose activity change, negative = inhibition, usual class: inhibitors | AID 485290; further: nearly all actives have a fitted effect of over 40% in size
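AlphaScreen read-out: signal falls as enzyme removes the 3' tyrosine-FITC from a 5'-biotinylated DNA oligo (15 nM, 5 min, RT). Enzyme was E. coli-made recombinant Tdp1 at 1 nM, exposed to compound for 15 min beforehand; beads 10 ug/ml, 10 min.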
APE1 inh – blocks human APE1 abasic DNA cleavage; P27695; recombinant APE1, TAMRA/BHQ-2 abasic DNA cleavage fluorescence; Potency, µM (titrated, usually from 65.8 µM), without a hit: at the highest dose activity change, negative = inhibition, most hits filed as inhibitors; AID 2517; hit rate 0.35% among 350,000;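 further: plate controls were vehicle for no effect and reference inhibitor for full effect; nearly all actives have a fitted effect of over 55% in size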
Target sequence (P27695 whole entry, looked up): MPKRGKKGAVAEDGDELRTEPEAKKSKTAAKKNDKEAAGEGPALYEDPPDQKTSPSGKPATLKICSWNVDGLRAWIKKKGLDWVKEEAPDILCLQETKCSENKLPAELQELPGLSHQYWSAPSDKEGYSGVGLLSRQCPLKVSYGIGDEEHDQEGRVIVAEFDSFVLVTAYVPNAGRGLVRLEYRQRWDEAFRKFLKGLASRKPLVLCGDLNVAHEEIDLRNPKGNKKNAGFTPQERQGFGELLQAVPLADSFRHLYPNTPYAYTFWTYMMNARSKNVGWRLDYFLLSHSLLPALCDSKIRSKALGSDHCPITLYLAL
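Measures dequenching upon AP-site incision of a 5'-TAMRA/3'-BHQ-2 THF-containing duplex, 50 nM; human APE1 0.75 nM after 15 min room-temperature exposure to compound; kinetic three-point read at one-minute spacing.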
RECQ1 inh conf – confirmation of human RECQ1 helicase inhibitors | shares compounds with RECQ1 inh-1 | RECQ1 helicase DNA unwinding, fluorescence | Potency, µM (series often up to 229 µM), for inactives: at the highest dose activity change, negative = inhibition, hits mostly inhibitors | hit rate 28% among 610 | AID 2708; further: nearly all actives have a fitted effect of over 45% in size
RECQ1 ADP FP – ADP displacement flagged in RECQ1 inhibitor counter-screen | AID 2711 | ADP fluorescence polarization displacement counterscreen | shares compounds with RECQ1 inh-1 | hit rate 27% among 530 | Potency, µM (series often up to 228 µM), without a hit: at the highest dose activity change, negative = inhibition, most hits filed as inhibitors; further: nearly all actives have a fitted effect of over 45% in size
RECQ1 inh-2 – RECQ1 helicase inhibition confirmed, round 2 | shares compounds with RECQ1 inh-1 | recombinant RECQ1 DNA unwinding, red fluorescence | Potency, µM (doses to about 119 µM), inactives show at the highest dose activity, negative = inhibition, actives largely listed as inhibitors | hit rate 15% among 1,100; further: nearly all actives have a fitted effect of over 50% in size
Numbers without * were called inactive; i = inactive; ? = inconclusive; nt = no result shown; ! = not confirmed by another sample; [ ] = another dose, or the depositor's remark. Compounds with a hit are over-represented: about 0.92% of the library has one in this group of screens. The call rests on the fitted dose curve; in most records, active means well fitted curve in the direction sought with a large enough effect; inconclusive means small, poorly fitted or top-dose-only effect, or another doubt; inactive means no such curve, though single readings can be large; an effect the other way counts as inactive or inconclusive. Unless noted, on the % scale 0 is the no-effect control and ±100 the full control effect; potency means the concentration at half of the fitted maximal effect.

SMILES | BLM inh | FEN1 inhibitor | RECQ1 inh-1 | TDP1 inh | APE1 inh | RECQ1 inh conf | RECQ1 inh-2 | others
O=C(O)CCC(NC(=O)C1CCCN1C(=O)OCc1ccccc1)C(=O)O (configuration not stated) | 3% | 12% | -19% | 6% | 4% | 3% | nt | RECQ1 ADP FP=?
CCCC[C@@H](C)/C=C(C)/C=C(\C)C(=O)NC1=C[C@@](O)(/C=C/C=C/C=C/C(=O)NC2=C(O)CCC2=O)[C@@H]2O[C@@H]2C1=O | ? | nt | ? | -2% | ? | nt | nt
COc1ccc2cc(-c3[nH]ncc3CN3CCCN(c4ccccc4)CC3)ccc2c1 | -6% | 2% | ? | 8% | -7% | nt | -23%
COc1ccc2[nH]c3c(C)c4ccncc4c(C)c3c2c1 | 42% | 2.8µM* | 22µM* | 6% | 7.9µM* | nt | 7.9µM*
COc1ccc2c(c1)OC(=O)CC2c1ccccc1OC (configuration not stated) | -6%[75.6 µM] | 11% | i | -3%[56.1 µM] | 0% | nt | nt
CN(CCC#N)C(=O)COC(=O)c1nn(-c2ccccc2)c(=O)c2ccccc12 | -1% | -1% | 2% | 5% | 0% | nt | nt
O=C(c1ccc(-n2cccc2)cc1)N1CCOCC1 | 4% | 5% | -4% | 5% | 0% | nt | nt
CCOC(=O)c1cc2c(=O)n3ccccc3nc2n(Cc2ccco2)c1=NC(=O)c1ccc(OC)cc1 | ? | 79µM*! | ? | -8% | -7% | nt | -27%
Cc1ccc(-c2csc(NC(=O)/C=C/c3ccco3)c2C(=O)O)cc1 | ? | -30% | 22µM* | nt | ? | ? | -30% | RECQ1 ADP FP=-9%[91.9 µM]
O=c1c(-c2ccc(O)cc2)coc2cc(O)cc(O)c12 | 2% | 24%[57.1 µM] | -6% | 6% | -1% | nt | nt
Cc1cc(C)c2nc(-c3ccccn3)cc(C(=O)Nc3ccc(S(=O)(=O)Nc4cc(C)on4)cc3)c2c1 | ? | ? | 25µM* | 2% | ? | nt | ?
CC(C)C1=CC2=CC[C@@H]3[C@](C)(CCC[C@@]3(C)C(=O)O)[C@H]2CC1 | 4% | nt | nt | 4% | nt | nt | nt
COc1ccc(C(=O)Cn2c3ccccc3n3nc(CCC(=O)O)c(=O)nc23)cc1OC | 0% | 2% | -8% | 2% | -2% | 21% | nt | RECQ1 ADP FP=?
COc1ccccc1-n1c(SCC(=O)Nc2ccccc2C)nc(O)cc1=O | -16% | 8% | 10µM* | -7% | 2% | 11%[114 µM] | -7% | RECQ1 ADP FP=12%[91.9 µM]
O=C(O)C1Nc2c(C(F)(F)F)ccc(Cl)c2C2C=CCC12 (configuration not stated) | -4% | 10% | nt | nt | 26% | nt | nt
CC(=O)N1CC=CC1(CC(C)C)C(=O)O (configuration not stated) | 1% | nt | i | 7% | 6% | nt | nt
C=CCNC(=O)c1cc2c(=O)c3ccccc3oc2nc1C | -1% | -12% | 28µM* | 3% | -12% | nt | -10%
COc1cc(-c2cc(OC)c3c(C)oc(C)c3c(=O)c2)ccc1OC(=O)c1cccc(C)c1 | -10% | 9% | nt | 5% | nt | nt | nt
Cc1cc(C)c(/C=C/c2onc(C)c2S(=O)(=O)N2CCC(C(=O)Nc3ccc(Cl)c(C(F)(F)F)c3)CC2)c(C)c1 | 1% | -13% | nt | -1% | nt | nt | nt
CCNc1ncc2nc(-c3cc(F)cc(F)c3)c(=O)n(CCc3ccccc3)c2n1 | -9% | nt | ? | nt | ? | nt | 16µM*
COCCn1c(C)cc(C(=O)COC(=O)c2ccc(S(=O)(=O)N(C)C)cc2)c1C | nt | -10% | nt | 0% | 46% | nt | nt
Cc1nn(CCc2nc(-c3ccco3)cs2)c2[nH]c(=O)cc(C(F)(F)F)c12 | ? | ? | 14µM* | ? | ? | ? | ? | RECQ1 ADP FP=?
Cc1ccc(-c2nn(CCC(=O)O)cc2CCC(=O)O)cc1 | 0% | -2% | i | 3% | 3% | 14% | nt | RECQ1 ADP FP=?
Cc1csc(NC(=O)CSc2nnc(-c3ccc(S(=O)(=O)N4CCCC4)cc3)o2)n1 | 1% | -10% | -1% | 5% | 0% | 8% | nt | RECQ1 ADP FP=11%
CCOC(=O)c1ccc(N2C(=O)c3n[nH]c(-c4ccco4)c3C2c2ccc([N+](=O)[O-])cc2)cc1 (configuration not stated) | -10% | 1% | ? | 6% | -10% | nt | -19%
SMILES | BLM inh | FEN1 inhibitor | RECQ1 inh-1 | TDP1 inh | APE1 inh | RECQ1 inh conf | RECQ1 inh-2 | others
CCN1/C(=C/c2ccc3cc(C)cc(C)c3[n+]2CC)Sc2cc(C)ccc21 | ? | ? | ? | 5% | 1% | nt | nt
Cc1cc(C)n2c(SC/C(O)=C(\C#N)c3nc4ccccc4[nH]3)nnc2n1 | -27% | ? | ? | ? | ? | nt | ?
Cc1ccc(/C=C2/SC(=O)NC2=S)o1 | -12% | 40µM* | 18µM* | ? | 13µM* | 13%[114 µM] | ? | RECQ1 ADP FP=35µM*
Cc1cc(C(=O)CSc2nnc(-c3ccncc3)n2-c2ccccc2)c(C)n1C | -13% | 1% | ? | -15% | -5% | nt | nt
O=C(CCCC(=O)c1ccccc1)NCCc1ccccc1 | 2% | 16% | nt | nt | -2% | nt | nt
COc1ccc(-n2c(O)c(/C=N/NS(=O)(=O)c3ccc(C)c([N+](=O)[O-])c3)c3ccccc3c2=O)cc1OC | -16% | -10% | -4% | 5% | -8% | nt | nt
CN(C)CCCNc1cc(N2CCN(C)CC2)ncn1 | nt | 14% | nt | nt | nt | nt | nt
CCn1c(=O)c(=O)[nH]c2cc(C(=O)N3CCN(c4ccccc4F)CC3)ccc21 | -3% | 3% | 25µM* | 2% | 0% | nt | 79µM*
O=C(COC(=O)c1ccc(Cl)nc1)NCc1ccco1 | -1% | 4% | 0% | -6% | 22% | nt | nt
CCCc1cc(=O)oc2cc(C)c(CN3CCCC3)c(O)c12 | 25µM* | 50µM* | 13µM* | nt | ? | nt | ?
Cc1cc(NC(=O)CCSc2ccccc2)ccc1Br | -9% | -19% | 3.5µM* | -7% | -3% | nt | -13%
COCCCN(C(=O)c1cc2c(s1)CCC2)c1c(N)n(Cc2ccccc2)c(=O)[nH]c1=O | ? | -5% | 14µM* | nt | ? | 40µM* | ? | RECQ1 ADP FP=?
COc1ccc2cc(C(=O)Nc3ccc(S(N)(=O)=O)cc3)sc(=O)c2c1OC | -9% | -21% | -16% | 3% | ? | nt | nt

Screening data from PubChem BioAssay.
